This assay deals with HL-60(TB) leukemia. The assay is described as follows: NCI-60 one-dose screen, 48 h (100 = growth as untreated, 0 = no growth, -100 = all killed). The note with it: 10 µM unless noted.

This is part of a sample that, as a whole, favours compounds with a hit. Of some 83,000 tested, about 20% had one in any assay.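 Compound tested at a single concentration for 48 hours in 96-well plates; a percent growth value below 10 was scored as active.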 Values without a mark were called inactive. Active and inactive are the calls of the source.

`COC(=O)c1ccc2[nH]c(O)c(C(=Nc3ccc(N(C)C(=O)CN4CCN(C)CC4)cc3)c3ccc(OC)cc3)c2c1`: the growth was -13.8% (active).

On to `Cc1ccc(C2=NN3C(C2)c2cc(Br)ccc2OC32CCN(Cc3ccccc3)CC2)o1` (stereo not drawn), for which the growth was 90.4%. With `CCOC(=O)c1cc(C(=O)c2ccc(Br)cc2)n2cc(C)cc(C)c12` the figure was 103%; with `Cc1cc(Cl)cc(Cc2cc(Cl)cc(C)c2O)c1O`, -27.9% (active); with `O=C1/C(=C/c2ccc([N+](=O)[O-])s2)Oc2ccc(Cl)cc21`, -20.6% (active). With `O=C(Nc1ccc(Nc2ccncc2)cc1)c1ccc(C(=O)Nc2ccc(Nc3ccncc3)cc2)cc1` the figure was 23%; with `CC/C=C(\C)C(CCC)(CN=O)C(=O)OCC` (stereo not drawn), 110%; with `OC(c1cc(-c2cccc(Cl)c2)nc2ccccc12)C1CCCCN1` (stereo not drawn), -63.1% (active). Take `Cc1cccc(NC(=O)c2sc3nc4c(cc3c2N)CCCC4)c1`: the growth is 22.1%. The value for `CCN1C(=O)N(CC)C2C1NC(=S)N2/N=C/c1ccc(OC)cc1` (stereo not drawn) was -12.1% (active); that for `C=CCn1ccc(=O)nc1SC` was 96.4%. The value for `CC(C)(C)Nc1c(-c2c3ccccc3cc3ccccc23)nc2ccccn12` was 74.4%. With `Clc1ccc(/C=C/c2ccccn2)cc1` the figure was 99.4%; with `Cn1c(=O)c2c(nc(Cl)n2CCl)n(C)c1=O`, 45.7%; with `O=C(Nc1ccc(Oc2cccc(Cl)c2)c(Cl)c1)c1cccnn1`, 89.5%.

Turning to `CCCCCCc1cc2cc(-c3nc4ccccc4[nH]3)c(=Nc3ccccc3C)oc2cc1O`, the growth was 12.2%.

Regarding `CCN1C(=O)N(CC)C2C1NN=c1s/c(=C3\C(=O)N(CCc4ccccc4)c4ccccc43)c(=O)n12` (stereo not drawn), the growth is -46.1% (active). The value for `CCCCCCCCCCCCCCNCc1ccccc1` was 51.9%; that for `O=C(O)CCCc1ccccc1` was 109%; that for `O=C1NC(=O)C(Cn2cnc3ccccc32)N1` (stereo not drawn) was 95.8%. The value for `N#Cc1c(-c2ccccc2)nc2c(c(-c3ccccc3)nn2-c2ccccc2)c1-c1ccc(N2CCCCC2)cc1` was 95.8%. For `CN(C)CCCC1(c2ccc(F)cc2)OCc2cc(-c3ccc(C(F)(F)F)nc3)ccc21` (stereo not drawn), the growth was 43.1%. The value for `CCN(CC)CCC(=O)c1ccc(OC)c2ccccc12` was 44.2%.

Values taken from PubChem BioAssay (NCI).
